Assay results as given in PubChem BioAssay AID1508623 (National Center for Advancing Translational Sciences (NCATS), 2021).
Out of some 48,000 compounds screened, about 450 (0.94%) were called active. Roughly 19% stayed inconclusive and do not appear here. This is one part of a sample in which actives are shown more often than they occur. Calls come from the whole dose curve; as a rule, active = well fitted inhibition curve with a large enough effect; inconclusive = small, poorly fitted or top-dose-only effect; inactive = no such curve, though single readings can be large or run the other way.

Experiment: Primary qHTS for Identification of Small Molecule Inhibitors of Huntingtin Promoter Activity; note: nearly all actives have a fitted effect of over 50% in size
Settings: HEK293 HTT promoter firefly luciferase reporter (activity 0% = vehicle and -100% = no light), 24 h; series mostly up to 57.5 µM; activity change, negative = inhibition: at the top concentration
Source text: Assay Provider: Russell L. Margolis M.D.
Department Neurology, Johns Hopkins University School of Medicine, Baltimore, MD
Huntington's Disease (HD) is a neurodegenerative disorder caused by a CAG repeat expansion in exon 1 of huntingtin (HTT). While there are currently no disease-modifying treatments for HD, recent efforts have focused on development of nucleotide-based therapeutics to lower HTT expression. As an alternative to siRNA or oligonucleotide methods, we hypothesized that suppression of HTT expression might be accomplished by small molecules that either (1) directly decrease HTT expression by suppressing HTT promoter activity or (2) indirectly decrease HTT expression by increasing the promoter activity of HTT-AS, the gene antisense to HTT that appears to inhibit expression of HTT.
We developed and employed a high throughput screen for modifiers of HTT and HTT-AS promoter activity using luminescent reporter HEK293 cells; of the 52,041 compounds tested, we identified 898 replicable hits. We used a rigorous stepwise approach to assess compound toxicity and the capacity of the compounds to specifically lower huntingtin protein in 5 different cell lines, including HEK293 cells, HD lymphoblastoid cells, mouse primary neurons, HD iPSCs differentiated into cortical-like neurons, and HD hESCs. We found no compounds which were able to lower huntingtin without lowering cell viability in all assays, though the potential efficacy of a few compounds at non-toxic doses could not be excluded.
SEQUENCE No. (1, 2, 3, etc.); […] (e.g., Cells, Incubation, Reagent, etc.); VALUE and DESCRIPTION.
1; Reagent; 4 uL; 2,500 Hek293 luciferase reporter cells per wells
3; Compound; 23 nL; Control inhibitor / compound library
5; Reagent; 2.5 uL; Firefly Luc reagent; Dual-Glo Luciferase Reporter Assay System (Promega)
6; Time; 10 min; room temperature incubation
7; Detection; Luminescence; FLuc
NOTES (numbers refer to sequence above)
1; High-throughput screening, measuring luminescence from a Hek293 luciferase reporter, was performed in 1,536 well white-walled tissue-culture treated plates. 2,500 cells were plated in 4 µL of Opti-MEM per well using a Multidrop Combi Reagent Dispenser (ThermoFisher).
2; Assay plates were cultured for 24 hours.
3; Control inhibitor (PTC124; final concentration of 50 uM) and compound library (at final concentrations of 460 nM - 57.5 uM) were added to the assay plate using the Kalypsis Pintool Robotic System equipped with 1536 pinheads.
4; Cells were then incubated for 24 hours at 37 degrees C prior to luminescence measurements.
5; In all cases, luminescence was measured using the Dual-Glo Luciferase Reporter Assay System (Promega) following the manufacturer's instructions.
6; Room temperature incubation.
7; Luminescence signal was obtained using the PerkinElmer ViewLux plate reader. Results were normalized to vehicle control (0% activity) and zero RLU (-100% activity).
Potency is the fitted concentration of half-maximal effect.

| SMILES | activity change, negative = inhibition | Potency |
| --- | --- | --- |
| CCc1ccc(CN(Cc2ccco2)C(=O)COc2ccc(Cl)c(C)c2)cc1 | -27.9% (inactive) |  |
| Cc1ccc(Nc2ccc3cc(S(=O)(=O)N4CCCCC4)ccc3n2)cc1F | -16.1% (inactive) |  |
| Cc1ccc(NC(=O)C(=O)NCC(c2cccnc2)N2CCOCC2)cc1 (stereo unspecified) | -5.3% (inactive) |  |
| CN(C(=O)CN1C(=O)CCSc2ccc(S(=O)(=O)N3CCCC3)cc21)c1ccccc1 | -11.3% (inactive) |  |
| CCOC(=O)N1CCc2c(sc(NCc3cccc(F)c3)c2C(=O)Nc2ccccc2OCC)C1 | -12.3% (inactive) |  |
| COc1cc(NS(=O)(=O)c2ccc3c(c2)OCC(C(=O)N2CCCC2)O3)cc(OC)c1 (stereo unspecified) |  | 14.1 µM (active) |
| CC(C)(C)OC(=O)N1CCC(c2c(C(=O)NCc3ccccn3)cnn2-c2ccc(F)cc2)CC1 | -10.4% (inactive) |  |
| CCOC(=O)c1oc2ccc(S(=O)(=O)n3nc(-c4ccccc4OC)cc3N)cc2c1C |  | 12.6 µM (active) |
| CCCCC(=O)OC1=CN(Cc2ccccc2)S(=O)(=O)c2ccccc21 | -7.99% (inactive) |  |
| CCOC(=O)c1ccccc1NC(=O)CCc1c(C)nc2c(c1C)c(=O)n(C)c(=O)n2C | -2.84% (inactive) |  |
| Cc1c(C(=O)N(C)C)sc2c1c(=O)n(-c1ccc(F)cc1)c(=O)n2CC(=O)N(C)c1ccccc1 | -16.9% (inactive) |  |
| COc1ccccc1N1CCN(C(CNC(=O)C(=O)NCc2ccc(C)cc2)c2cccnc2)CC1 (stereo unspecified) |  | 11.2 µM (active) |
| Cc1ccc(-c2nn(CCC(=O)Nc3ccc(OC(F)(F)F)cc3)c(=O)c3ccccc23)cc1 | 0.132% (inactive) |  |
| Cc1cc(C)cc(Nc2ncnc3onc(-c4ccc(F)cc4)c23)c1 | -17.4% (inactive) |  |
| CCOC(=O)c1c(C)[nH]c(CCC(=O)NCCCN2CCN(c3cccc(Cl)c3)CC2)c1C | -29.4% (inactive) |  |
| Cc1ccc(S(=O)(=O)n2nc(C)c(S(=O)(=O)N3CCCCCC3)c2C)cc1 | -15.8% (inactive) |  |
| Fc1ccc(C(Nc2ccc(Cl)c(C(F)(F)F)c2)c2nnc(-c3ccccc3)o2)cc1 (stereo unspecified) | -35.9% (inactive) |  |
| Cc1cccc(CSc2nc3ccncc3n2Cc2ccc(C(=O)O)cc2)c1 | 4.83% (inactive) |  |
| O=C(Nc1ccc2nc(SCC(=O)N3CCc4ccccc43)sc2c1)c1ccccc1F | -3.2% (inactive) |  |
| O=c1n(Cc2cccc(C(F)(F)F)c2)c2ccccc2c2nc(-c3ccccc3)nn12 | -9.87% (inactive) |  |
| CCN(CCCNC(=O)c1cc2c(=O)n(CC)c3ccccc3c2s1)Cc1ccccc1 | 3.33% (inactive) |  |
| Cc1c(NC(=O)Nc2ccc(F)c(Cl)c2)c(=O)n(-c2ccccc2)n1C | -12.5% (inactive) |  |
| O=C(O)c1ccc(Cn2c(SCc3ccc(F)cc3)nc3ccncc32)cc1 | 4.54% (inactive) |  |

| SMILES | activity change, negative = inhibition | Potency |
| --- | --- | --- |
| CCOC(=O)c1ccc(NC(=O)c2csc3c2CCCCC3)cc1 | -10.1% (inactive) |  |
| COc1ccc(-c2noc(-c3ccc(N4CCN(c5ccccc5)CC4)c([N+](=O)[O-])c3)n2)cc1OC | -7.68% (inactive) |  |
| CCCN(CCC)CCNC(=O)Cn1cnc2sc(C)c(S(=O)(=O)N3CCC(C)CC3)c2c1=O | -16.4% (inactive) |  |
| CCc1cccc(CC)c1NC(=O)Cn1c(=O)c(-c2cc(C)ccc2NC(C)=O)nc2ccccc21 | -3.39% (inactive) |  |
| Cc1ccc(-c2noc(CSc3nnc(-c4ccc(Cl)cc4)n3C)n2)cc1 | -27.1% (inactive) |  |
| CCc1ccc2oc(-c3ccc(C)c(NC(=O)/C=C/c4ccco4)c3)nc2c1 | 19.2% (inactive) |  |
| Cc1ccc(-n2ncc3c(N4CCC(C(N)=O)CC4)ncnc32)cc1 |  | 0.316 µM (active) |
| Cc1ccc(CCNC(=O)c2ccc(CS(=O)(=O)Cc3cccc(C)c3)o2)cc1 | -25.6% (inactive) |  |
| Cc1c(Cl)cccc1NC(=O)c1noc2c1CCCC2 | 57.4% (inactive) |  |
| CN1C(=O)C[C@H](C(=O)N[C@@H](Cc2cnc[nH]2)C(=O)N2CCC[C@@H]2C(N)=O)NC1=O | 9.02% (inactive) |  |
| Cc1sc(C2C(C#N)=C(N)N(c3cccc(Cl)c3)C3=C2C(=O)CCC3)cc1CN1CCOCC1 (stereo unspecified) | -8.58% (inactive) |  |
| COc1cccc(C(=O)c2sc3nc(-c4ccccc4)cc(C(F)(F)F)c3c2N)c1 | -24.4% (inactive) |  |
| Cc1nc2nc(SCC(=O)NC3CCC(C)CC3)nn2c(C)c1Cc1ccccc1Cl (stereo unspecified) | 2.74% (inactive) |  |
| CCc1nn(CC(=O)N2CCN(c3cccc(C(F)(F)F)c3)CC2)c(=O)c2cc3occc3n12 | -13% (inactive) |  |
| COC(=O)c1ccccc1NC(=O)c1cnn(-c2ccc(F)cc2)c1-n1cccc1 | -22% (inactive) |  |
| CCC(=O)Nc1cccc(-c2nc3cc(C)ccc3o2)c1 | 16% (inactive) |  |
| CC(=O)Nc1cccc(NC(=O)CSc2cn(CC(=O)N3CCCC3)c3ccccc23)c1 | -8.94% (inactive) |  |
| Cc1ccc(CSc2nc3cccnc3n2Cc2ccc(C(=O)NC3CC3)cc2)cc1 | 9.61% (inactive) |  |
| Cc1cc(OCC(=O)NCC2(N(C)C)CCCCC2)cc(C)c1Cl | -5.14% (inactive) |  |
| Cc1cccc(N2CCN(C(=O)c3ccc(Nc4nc5ccccc5n5nnnc45)cc3)CC2)c1C | 16.4% (inactive) |  |
| CCc1ccc(NC(=O)N2CCN(C(=O)c3nsc4ccccc34)CC2)cc1 | -28.2% (inactive) |  |
| Cc1ccccc1-c1nc(CS(=O)(=O)CC(=O)NC(C)c2ccccc2)c(C)o1 (stereo unspecified) | -27.7% (inactive) |  |
| COc1ccc(-c2cc(-c3nc(-c4cc(OC)c(OC)c(OC)c4)no3)[nH]n2)c(OC)c1 | -15.4% (inactive) |  |
